Source: PubChem BioAssay AID463173 (ICCB-Longwood Screening Facility, Harvard Medical School, 2010)
Out of some 52,000 compounds screened, about 1,700 (3.3%) were called active. Rule as the data show it: active = survival mostly below about 52% (no sharp cut-off); inactive = mostly above about 56%. This excerpt belongs to a sample that is enriched for actives.

tested on: Wild type; assay: S. aureus survival, RN4220 and DeltatarO strains – OD600, teichoic acid synthesis inhibitors, primary screen (AID 463173); settings: S. aureus RN4220 wild type/DeltatarO growth, OD600, 18 h, stronger effect = lower value, screened at 18.75 µg/mL (by protocol)

Row | Structure (SMILES) | survival
1 | Cc1ccc(CNC(=O)CSCc2ccc(F)cc2)cc1 | 101% (inactive)
2 | COc1ccc(CNCCC(c2ccc3c(c2)OCO3)c2ccccc2OC)cc1 (centres undefined) | 25% (inactive)
3 | COc1ccc(N2CCN(C(=O)CSc3n[nH]c(-c4ccccc4)n3)CC2)cc1 | 72% (inactive)
4 | COc1ccc(Cl)cc1NC(=O)c1c(NCc2ccc(C)o2)sc2c1CCCCC2 | 80% (inactive)
5 | CC(Nc1ccc(-c2nc(-c3ccncc3)no2)cc1[N+](=O)[O-])c1ccccc1 (centres undefined) | 87% (inactive)
6 | C=C(C)CSc1nc2sc3c(c2c(=O)n1CCCC)CCCC3 | 0% (active)
7 | Cc1ccc(C)c(NC(=O)C(CC(C)C)N2Cc3ccccc3C2=O)c1 (centres undefined) | 159% (inactive)
8 | Cc1cc(C)cc(NC(=O)CN2C(=O)COc3ccc(S(=O)(=O)Nc4ccccc4)cc32)c1 | 98% (inactive)
9 | Oc1ccccc1-c1nc2cnccn2c1Nc1ccc(Cl)cc1 | -16% (active)
10 | COc1ccc(-c2nc3sc(CCNC(=O)C(=O)Nc4ccccc4C#N)c(C)n3n2)cc1 | 85% (inactive)
11 | Cc1ccccc1CN1CCc2nc(N3CCN(c4ncccn4)CC3)ncc2C1 | 75% (inactive)
12 | COc1ccc(OCCn2c(C3CC(=O)N(c4ccc(F)cc4)C3)nc3ccccc32)cc1 (centres undefined) | 84% (inactive)
13 | CC(=O)c1ccc(NC(=O)C2CCC(CNS(=O)(=O)c3cccs3)CC2)cc1 (centres undefined) | 60% (inactive)
14 | COc1ccc(CNC(=O)CCc2c(C)c3cc4c(C)coc4c(C)c3oc2=O)cc1OC | 82% (inactive)
15 | Cc1ccc(NC(=O)CN2C(=O)CSc3ccc(S(=O)(=O)N4CCCC4)cc32)c(C)c1 | 98% (inactive)
16 | CCS(=O)(=O)N1CCN(Cc2ccccc2)CC1 | 119% (inactive)
17 | Cc1ccccc1CSc1nc2ccsc2c(=O)n1CCC(C)C | 74% (inactive)
18 | Cc1ccccc1-c1nnc(CN2CCN(c3cc(Cl)ccc3C)CC2)o1 | 86% (inactive)
19 | CC(C)NC(=O)C1CCCCC1C(=O)O (centres undefined) | 88% (inactive)
20 | O=C(Nc1cccc(C(F)(F)F)c1)Nc1cccs1 | 4% (active)
21 | COc1ccc(NC(=O)c2cc(C)nc3c2c(C)nn3-c2cccc(Cl)c2C)c(OC)c1 | 85% (inactive)
22 | COc1cccc(-c2nc(CS(=O)(=O)CC(=O)NCCc3ccc(OC)cc3OC)c(C)o2)c1 | 83% (inactive)
23 | O=C(CC(c1cccs1)N1Cc2ccccc2C1=O)Nc1ccc(F)cc1 (centres undefined) | 91% (inactive)

Row | Structure (SMILES) | survival
24 | Cc1ccc(C(C)C)c(OCCCn2c(=O)oc3ccccc32)c1 | -2% (active)
25 | CCOc1cc(C#N)c(NC(=O)c2cccc(S(=O)(=O)N3CCOCC3)c2)cc1OCC | 131% (inactive)
26 | CC1CCN(C(=O)C(C)Sc2nc(-c3ccccc3)cc(C(F)(F)F)n2)CC1 (centres undefined) | -7% (active)
27 | COc1ccccc1NC(=O)CN(C)S(=O)(=O)c1cccc2cccnc12 | 117% (inactive)
28 | Cc1nc2cccnc2n1C1CCN(C(=O)Nc2ccccc2C(F)(F)F)CC1 | 72% (inactive)
29 | Cc1nn(S(=O)(=O)c2ccccc2)c(C)c1S(=O)(=O)N1CCC(C)CC1 | 81% (inactive)
30 | O=C(CCC(=O)N1Cc2ccccc2Oc2ncccc21)Nc1ccc(Cl)cc1 | 10% (active)
31 | COc1ccc(CNCCC(c2ccccc2)c2ccc3c(c2)OCO3)cc1 (centres undefined) | 3% (active)
32 | CCOc1cc(C#N)c(NC(=O)c2ccc(OC)c(S(=O)(=O)N3CCCCC3)c2)cc1OCC | 75% (inactive)
33 | Cc1ccc(CNC(=O)c2ccc(CSCc3ccccc3Cl)o2)cc1 | 49% (inactive)
34 | Cn1ncc2c(N3CCN(c4ccccc4Cl)CC3)ncnc21 | 127% (inactive)
35 | CCC(O)c1nc2ccccc2n1Cc1cc(C)ccc1C (centres undefined) | 99% (inactive)
36 | COc1ccc(N(C)C(=O)c2cc3c(s2)-c2c(C)cccc2OC3)c(OC)c1 | 12% (active)
37 | COc1ccccc1N1CCN(c2nc3ccc(C)cc3n3nnnc23)CC1 | 133% (inactive)
38 | COc1ccc(Cn2c(SCc3ccc(C(=O)NCc4ccc(C)cc4)cc3)nc3cccnc32)cc1 | 85% (inactive)
39 | CCOc1ccc(-c2oc3cc(Cl)ccc3c(=O)c2O)cc1OC | 103% (inactive)
40 | CCn1c(=NC(=O)c2ccc(S(=O)(=O)N3CCCCC3)cc2)sc2cccc(OC)c21 | 68% (inactive)
41 | COc1ccc(NC(=O)C(C)Sc2cc(-c3ccccc3)nc(C)n2)cc1Cl (centres undefined) | 81% (inactive)
42 | CC(NC(=O)c1cccc(NC(=O)c2nsc3ccccc23)c1)c1ccccc1 (centres undefined) | 111% (inactive)
43 | CCCCS(=O)(=O)c1oc(-c2cccs2)nc1S(=O)(=O)c1ccccc1 | 0% (active)
44 | Cc1ccc(S(=O)(=O)CC(=O)N2CCN(c3nc4c(F)cccc4s3)CC2)cc1 | -6% (active)
45 | Cc1cc(C)cc(Nc2cc(C(=O)NCCCN(C)C3CCCCC3)c3ccccc3n2)c1 | 26% (active)
46 | O=C(c1ccc2c(Cl)c3c(nc2c1)CCCC3)N1CCN(c2ccccc2F)CC1 | 0% (active)

Row | Structure (SMILES) | survival
47 | Oc1ccc(NCc2ccccc2OCc2ccccc2)cc1 | 100% (inactive)
48 | CCNc1nc(NC(N)=S)nc(NC(C)(C)C)n1 | 112% (inactive)
49 | Cc1oc2ccc(O)c(CN3CCN(C)CC3)c2c1C(=O)Nc1cccc(C(F)(F)F)c1 | 92% (inactive)
50 | Cc1ccc2c(=O)c(C(=O)c3ccccc3)cn(CC(=O)Nc3ccccc3C)c2n1 | 65% (inactive)
51 | CCC1CCc2c(sc(NC(=O)C3c4ccccc4Oc4ccccc43)c2C(=O)OC)C1 (centres undefined) | 80% (inactive)
52 | CC(C)(C)C1CCc2c(sc(NC(=O)c3ccco3)c2C(=O)Nc2ccccc2Cl)C1 (centres undefined) | 108% (inactive)
53 | Cc1nc(SCC(N)=O)c2c3c(sc2n1)CCCC3 | 90% (inactive)
54 | CCOc1ccccc1N1CC(c2nc3ccccc3n2CCCOc2ccccc2)CC1=O (centres undefined) | 58% (inactive)
55 | CCOc1ccc(N=C(c2ccccc2)N2CCOCC2)cc1 | 99% (inactive)
56 | CCC(CC)C(=O)N1CCN(Cc2ccccc2)CC1 | 108% (inactive)
57 | CCN(CC)CCNC(=O)c1ccc(-n2c(-c3ccccc3)cc3c2CCCC3)cc1 | 2% (active)
58 | Cc1ccccc1Cn1c(-c2cccs2)nc2ccccc21 | 26% (active)
59 | Cc1ccc2oc(=O)c(-c3nc(-c4cccs4)no3)cc2c1 | 94% (inactive)
60 | CC(C)(C)c1ccc(S(=O)(=O)Nc2ccc(O)c(Sc3nc4ccccc4s3)c2)cc1 | 3% (active)
61 | O=C(CC(c1ccccc1)c1cc(Br)ccc1O)NCC1(c2ccccc2)CCCC1 (centres undefined) | 63% (inactive)
62 | CCC(=O)C1=C(c2ccc(F)cc2)N(C(=O)CC)n2c(nnc2C2CCCCC2)S1 | 78% (inactive)
63 | O=C(NCc1ccccc1)c1ccc2oc(=O)n(Cc3ccccc3)c2c1 | 71% (inactive)
64 | Cc1sc2nc(CN(CCc3ccccc3)C(=O)c3ccco3)[nH]c(=O)c2c1C | 100% (inactive)
65 | COc1cc(NS(=O)(=O)c2ccc3[nH]c4c(c3c2)CCCC4)cc(OC)c1OC | 129% (inactive)
66 | CC1(C)CC(=O)C/C(=N\NC(=O)CCc2ccccc2)C1 | 122% (inactive)
67 | Cc1cc(C(=O)NCc2ccccc2)c2c(C)nn(-c3cccc(F)c3)c2n1 | 14% (active)
68 | O=C(CSc1n[nH]c(-c2ccc(F)cc2)n1)NCCc1ccccc1 | 120% (inactive)
69 | O=C(CCCCCn1c(=O)c2sccc2n(Cc2ccc(Cl)cc2)c1=O)NCc1ccc2c(c1)OCO2 | 86% (inactive)

Row | Structure (SMILES) | survival
70 | CCC(C(=O)Nc1cc(F)ccc1F)n1nc(-c2cc(C)ccc2C)ccc1=O (centres undefined) | 75% (inactive)
71 | Cc1ccc(-n2nc(CO)c(C(=O)NCCC(C)C)n2)cc1C | 116% (inactive)
72 | CC(=O)Nc1ccc(S(=O)(=O)N2CCN(Cc3ccccc3Cl)CC2)cc1 | 117% (inactive)
73 | COc1ccccc1C(=O)NC1(C(F)(F)F)C(=O)NC(C)=C1C#N (centres undefined) | 90% (inactive)
74 | CCCCN(CC)Cc1ccc(CNS(=O)(=O)c2cc3c(cc2Cl)NC(=O)CO3)o1 | -3% (active)
75 | Cc1ccccc1CSc1nc(-c2cccc(F)c2)nc2c1Cc1c(CO)cnc(C)c1O2 | 85% (inactive)
76 | CCOc1ccc(S(=O)(=O)n2nc(C)c(S(=O)(=O)N3CCCCC3)c2C)cc1 | 67% (inactive)
77 | CCc1cccc(C)c1NC(=O)c1cc(CN2CCCC2)on1 | 72% (inactive)
78 | COc1ccc(C2C=C(c3ccc(Cl)cc3)Nc3nc(-c4ccc(Cl)cc4)nn32)cc1 (centres undefined) | 88% (inactive)
79 | CCCCN(C)C(=O)c1ccc2c(=O)n3nc(Nc4cc(C)ccc4C)sc3nc2c1 | 140% (inactive)
80 | Cc1nn(C(=O)c2ccc(Br)cc2)c(C)c1Sc1ccccc1 | -4% (active)
81 | COc1cccc(NC(=O)CSC2=Nc3ccccc3N=C(c3ccc(F)cc3)C2)c1 | 69% (inactive)
82 | COc1ccc(C(=O)NCCN=C2NS(=O)(=O)c3ccccc32)cc1 | 108% (inactive)
83 | CC1=C(C(=O)Nc2ccccc2)C(c2ccc(Br)cc2)n2nc(CCCO)nc2N1 (centres undefined) | 79% (inactive)
84 | COc1ccc(C(=O)NCC(c2ccc3c(c2)OCO3)N2CCN(C)CC2)cc1 (centres undefined) | 60% (inactive)
85 | CCCCN(CC)CCNC(=O)c1c(C)oc2ncnc(N3CCOCC3)c12 | 76% (inactive)
86 | Cn1nnc2c(NCc3ccc(Cl)cc3)ncnc21 | 88% (inactive)
87 | CCC(Sc1nnc(C)n2c1cc1occc12)C(=O)Nc1ccccc1OC (centres undefined) | 90% (inactive)
88 | CCN1CCN(c2ncc3c(n2)CCN(Cc2ccc(Br)s2)C3)CC1 | 60% (inactive)
89 | Cc1ccc(C(=O)NCC(c2ccco2)S(=O)(=O)c2cccs2)cc1C (centres undefined) | 99% (inactive)
